Reference: PubChem BioAssay (NCI)
About 83,000 compounds went through this panel and 20% of them were active in at least one assay; those are over-represented in the sample as a whole.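 Cells were grown in 96-well plates and exposed to the test compound at a single concentration for 48 hours; results are reported as percent growth, with values below 10 considered active.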 A number with no mark means an inactive call. The source made the active and inactive calls.

Assays:
Assay in all cases: NCI-60 one-dose screen, 48 h (100 = growth as untreated, 0 = no growth, -100 = all killed)
Settings in all cases: 10 µM unless noted
T-47D breast = system: T-47D breast
MDA-MB-435 melanoma = system: MDA-MB-435 melanoma
SW-620 colon = system: SW-620 colon
MCF7 breast = system: MCF7 breast
HCT-116 colon = system: HCT-116 colon
HCC-2998 colon = system: HCC-2998 colon
KM12 colon = system: KM12 colon
BT-549 breast = system: BT-549 breast

Row | Structure (SMILES) | growth (T-47D breast) | growth (MDA-MB-435 melanoma) | growth (SW-620 colon) | growth (MCF7 breast) | growth (HCT-116 colon) | growth (HCC-2998 colon) | growth (KM12 colon) | growth (BT-549 breast)
1 | CN(C)c1ccc(/C=C2\C=C(c3nc4ccccc4s3)OC2=O)cc1 | 78% | 100% | 94.7% | 70.8% | 100% | 97.8% | 93.7% | –
2 | Cc1ccc2c(c1)=C/C(=C\c1cc(-c3ccccc3)[nH]c1O)C(=O)N=2 | 40.2% | -1.51% (active) | 32.8% | 21.5% | 17.6% | 56.6% | 28.3% | –
3 | Nc1ccc(Br)cc1C(F)(F)F | 96.7% | 117% | 111% | 106% | 103% | 114% | 112% | –
4 | Nc1cc(C(=O)O)cc(-n2c(O)c(C=C3N=c4ccccc4=N3)sc2=S)c1 | 95.2% | 103% | 96.8% | 94.5% | 99.4% | 99.3% | 103% | –
5 | Cc1[nH]n(-c2cccc(Cl)c2)c(=O)c1/C=C1\C=c2ccccc2=CC1=O | -7.69% (active) | 20.7% | 31% | 8.67% (active) | 8.69% (active) | -22.2% (active) | 21.2% | –
6 | N#Cc1c(-c2ccc(Cl)cc2)nc(NN=Cc2ccc[nH]2)nc1N1CCOCC1 | 64.9% | 94.7% | 89.2% | 70.7% | 90.1% | 94.1% | 36.5% | –
7 | O=S(=O)(NCCNc1nccc(-c2c(-c3ccc(F)c(O)c3)nc3sccn23)n1)c1ccc(Cl)cc1 | 2.76% (active) | 3.65% (active) | 52.3% | 13.5% | 16.7% | 59.6% | 12.6% | –
8 | Cc1ccc(-c2nc(SCC(=O)N3CCN(c4cc5c(cc4F)c(=O)c(C(=O)O)cn5C4CC4)CC3)nc(Cl)c2C#N)cc1 | 91.1% | 106% | 103% | 94.9% | 101% | 98.8% | 102% | –
9 | Nc1ncnc2c1N=C(c1ccc(F)cc1)CC(c1cccc(Nc3ccnc4cc(Cl)ccc34)c1)N2 (stereo unspecified) | 93.2% | 41.8% | 82.8% | 51.2% | 49.7% | 82.5% | 60.9% | –
10 | O=C(c1cccc(N2CCOCC2)n1)c1c[nH]c2ccccc12 | 70.7% | 99.7% | 94.1% | 66% | 97.7% | 113% | 90.5% | –
11 | COc1ccc(/C=N/Nc2c3ccccc3nc3ccccc23)cc1 | 87.5% | 97% | 97.7% | 81.9% | 97.4% | 105% | 91.4% | –
12 | Cn1cc(-c2nc3c(F)cc4[nH]ncc4c3c3c2CCCC3)c(C(F)(F)F)n1 | 39.9% | 14% | 18.6% | 24.6% | 15.1% | 65.3% | 24.2% | –
13 | Nc1cccc(-c2ccc(COc3ccc(CC4SC(=O)NC4=O)cc3)cc2)c1 (stereo unspecified) | 50.3% | -17.7% (active) | 34.2% | 37.7% | 32.1% | 87.4% | 33.3% | –
14 | O=C1OCC2=C1C(c1ccccc1)c1cc3c(cc1N2CCO)OCCO3 (stereo unspecified) | 50.5% | -32% (active) | 21.1% | 8.47% (active) | 6.08% (active) | 0.753% (active) | 9.35% (active) | –
15 | COc1ccc(/C=C(/C(=O)N2CCNCC2)c2cc(OC)c(OC)c(OC)c2)cc1O | 31.6% | -45% (active) | 35.1% | 23% | 19.8% | 78.4% | 21.3% | –
16 | O=S(O)c1cc(Cl)cc(Cl)c1OCc1ccccc1 | 102% | 107% | 107% | 100% | 96.2% | 102% | 105% | –
17 | COc1ccc(-c2cc(-c3cccnc3)nc3sc4c(N)c(C(C)=O)c(-c5ccccc5)nc4c23)cc1OC | 59.4% | 45.7% | 109% | 65.3% | 67.6% | 80.1% | 76.2% | –
18 | COc1cc2ncnc(Nc3ccc(S(=O)(=O)Nc4nccs4)cc3)c2cc1OCCCN1CCCC1 | 105% | 99.7% | 103% | 99.6% | 97.3% | 112% | 121% | –
19 | Cc1ccc(NC(=O)c2sc3nc(C)c(C(O)c4ccccc4)cc3c2N)cc1 (stereo unspecified) | 42.3% | -13.1% (active) | 23.1% | 19.2% | 13.7% | 12.1% | 16.8% | –
20 | CCN(CC)C(=O)CC1=C(C)/C(=C/c2[nH]c(-c3ccc[nH]3)cc2OC)N=C1C | 33.4% | 17.2% | 15.2% | 19.3% | 1.94% (active) | 30.4% | 13.9% | –
21 | COc1ccc(-c2cn(Cc3cc4ccccc4s3)nn2)cc1OCCN1CCCCC1 | – | 69.6% | 90.9% | 60.6% | 75.9% | 57.4% | 87% | 74.8%
22 | COc1cc(Cc2cc(OC)c(O)c(OC)c2)cc(OC)c1O | – | 2.4% (active) | 41.4% | 68.1% | 85.6% | 73.5% | 55.7% | 87.8%
23 | c1ccc(-c2nc3ccccc3[nH]2)c(OCCCCCOc2ccccc2-c2nc3ccccc3[nH]2)c1 | – | 63.5% | 18.5% | 19.8% | -10.4% (active) | 92.2% | 98.6% | 88.5%
